Hits are enriched below; roughly 3.6% of the tested compounds scored in any of these assays.
BoNT-F LC inh = blocks Botulinum neurotoxin F light chain protease; Multiplex microsphere protease cleavage assay, flow cytometry; inhibition, % at 10 µM; 360,000 tested, 0.22% active; AID 588497; in the data active = inhibition above about 35%, passing the limit was not always enough; inconclusive = no clear call, values can overlap the other calls; also: plate controls were buffer without enzyme for full effect and enzyme alone for no effect
BoNT A protease = inhibitors of Botulinum neurotoxin A light chain protease. inhibition, % at 10 µM. AID 588499. 360,000 tested, 0.17% active. multiplex microsphere protease substrate cleavage, flow cytometry; also: plate controls were buffer without enzyme for full effect and enzyme alone for no effect
Autofluor counter = flagged as autofluorescent in microsphere protease counterscreen; compound autofluorescence counterscreen, microsphere flow cytometry; stronger effect = higher value; fluorescence intensity (test concentration not listed); 360,000 tested, 3.1% active; in the data active = fluorescence intensity above about 16000; inconclusive = no clear call, values can overlap the other calls
Anthrax LF inh2 = blocks Bacillus anthracis lethal factor protease; P15917; multiplex microsphere protease cleavage assay, LF; inhibition, % at 10 µM; 360,000 tested, 0.12% active; AID 588501; also: plate controls were buffer without enzyme for full effect and enzyme alone for no effect
MazEF act = MazEF (E. coli) toxin RNase activation; P0AE70; FAM/BHQ RNA-DNA oligo cleavage fluorescence, 5 h; activation, % at 20 µM; 350,000 tested, 0.32% active; AID 504720; in the data active = activation above about 50%
Target sequence (P0AE70 whole entry, looked up): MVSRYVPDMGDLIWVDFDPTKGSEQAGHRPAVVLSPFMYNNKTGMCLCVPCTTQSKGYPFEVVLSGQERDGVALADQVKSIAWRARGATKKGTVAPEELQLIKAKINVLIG
Starred values were filed as active, the others as inactive; ? = inconclusive; · = no result given; + = active, no number. Rule as the data show it, unless noted: active = inhibition above about 30%; inconclusive = no clear call, values can overlap the other calls; inactive = below that.

SMILES	BoNT-F LC inh	BoNT A protease	Autofluor counter	Anthrax LF inh2	MazEF act
CCn1cc(C(=O)N2CC(C)CC(C)C2)c(=O)c2cc(S(=O)(=O)N3CCOCC3)ccc21 (centres undefined)	-4	-2	24578*	1	3
CCCOC(=O)CCCN1C(=O)/C(=C2\SC(=S)N(CCCC(=O)OCCC)C2=O)SC1=S	?	81*	3940	6	-1
CCCn1nnnc1NC(=O)c1cc(Cl)ccc1Cl	6	-1	9391	-3	1
OC[C@@H]1CN(Cc2cccc(C(F)(F)F)c2)C[C@H](n2cnc3c(NC4CC4)ncnc32)O1	0	0	3481	4	·
O=C(O)CC(C(=O)Nc1ccc(Cl)c(Cl)c1)C1CCCO1 (centres undefined)	2	0	11218	-6	-3
Nc1ccccc1C(=O)NNc1ncc(C(F)(F)F)cc1Cl	-4	?	22928*	-1	-16
Cc1ccc(C)c(Cc2c(C)nc3c(C(=O)N4CCOCC4)cnn3c2C)c1	4	2	22707*	-1	-6
CCCCn1c(N)c(N(CC(C)C)C(=O)c2cccc(-n3cnnn3)c2)c(=O)[nH]c1=O	-2	-1	4770	-1	-3
O=C(O)c1nc(N2CCCC2)ncc1Cl	10	7	19947*	-8	3
CCOc1ccccc1N1CC(C(=O)NCCc2ccc(S(N)(=O)=O)cc2)CC1=O (centres undefined)	-2	1	20308*	-2	-2
Cc1ccc(-c2nnc3ccc(SCC(=O)Nc4cc(C)on4)nn23)cc1	0	1	20468*	-4	1
CCN(CC)S(=O)(=O)c1ccc(N2CCOCC2)c(NC(=O)c2nn(C(C)C)c(=O)c3ccccc23)c1	-9	0	2994	-2	6
O=C(NCC1CCCO1)C1CCCN(Cc2cnn(-c3ccccc3)c2-n2cccc2)C1 (centres undefined)	3	0	2832	0	0
CCN(CC)c1ccc2cc(-c3nnc(-c4ccccc4)o3)c(=O)oc2c1	18	8	4020	10	900*
CC(C)C(c1nnnn1C1CCCCC1)N1CCCc2ccccc21 (centres undefined)	-4	0	3352	0	-3
COC(=O)c1ccc(NC(=O)c2sc3nc(-c4ccccc4)cn3c2C)cc1	-1	-1	21396*	-2	18
CSc1ccc(-c2nc(CSCC(=O)N3CCOCC3)c(C)o2)cc1	-3	?	22931*	-1	0
O=C(Oc1c(CN2CCOCC2)cc(Cl)c2cccnc12)c1ccc(F)cc1	0	2	22240*	-4	-1
COc1ccc(/C=C2\CC/C(=C\c3ccc(OC)c(OC)c3)C2=O)cc1OC	-4	0	6628	1	-3
Cc1ccc(NC(=O)Cn2nnc(C(=O)NCc3ccccc3)c2N)cc1C	-4	-3	23778*	0	-11
Nc1ccc2c(c1)oc1ccccc12	1	1	22331*	0	2
O=C(CC(SCCO)c1ccc([N+](=O)[O-])cc1)c1ccco1 (centres undefined)	-4	2	3945	-4	-4
CC(C)c1ccc(C2CC(=O)N3CN(Cc4ccco4)CSC3=C2C#N)cc1 (centres undefined)	?	?	?	?	7
O=C(NC(=S)NCCN1CCOCC1)c1cccc(Cl)c1	-2	-1	22268*	1	-3
CC1(CCC(=O)N2CCCC(Nc3ccc(F)cc3)C2)CC1 (centres undefined)	·	·	·	·	-1
SMILES	BoNT-F LC inh	BoNT A protease	Autofluor counter	Anthrax LF inh2	MazEF act
CCn1c(=O)cc(OCC(=O)NCCc2cccc(C)c2)c2ccccc21	-2	0	2426	-1	0
Clc1ccccc1-c1nn2c(-c3ccccn3)nnc2s1	0	0	22234*	-2	1
CC(C)CNc1ncnc2c1ncn2[C@H]1CN(Cc2ccco2)C[C@@H](CO)O1	2	0	2884	-1	·
CN(CC(=O)Nc1ccccc1C(F)(F)F)C(=O)c1ccc2c(=O)n3c(nc2c1)CCC3	?	-2	?	?	-15
O=C(NCC12CC3CC(CC(C3)C1)C2)c1nc2ncccn2n1	0	2	19103*	-8	96*
Cc1ccc(S(=O)(=O)N2CC3(O)CN(C(=O)OC(C)C)N(C(=O)OC(C)C)CC3(OC(=O)Nc3cccs3)C2)cc1 (centres undefined)	-5	0	3464	-4	6
Cc1cccc(OCCCC(=O)NCc2ccco2)c1	-1	?	17050*	1	-15
COc1cc(C(=O)N2CCC(NC(=O)C(Cc3ccc(C)cc3)NC(C)=O)CC2)cc(OC)c1OC (centres undefined)	-1	0	22816*	-4	2
O=C(COC(=O)c1ccccc1O)Nc1ccc(OC(F)F)cc1	-14	0	4797	-1	1
CCNC(=O)C1CCCN(C(=O)c2ccc(F)c(Cl)c2)CC1 (centres undefined)	2	-1	3908	-7	·
CCOC(=O)CC(C#N)c1cn(C)c2ccccc12 (centres undefined)	-11	2	13969	-3	6
O=C(O)c1cccc(OS(=O)(=O)c2cc(Br)ccc2Br)c1	9	0	3316	8	0
COc1ccc(-n2nc(C(=O)NCC(=O)NCc3ccco3)c3ccccc3c2=O)cc1Cl	2	1	21931*	-4	8
N#C/C(=C\C=C\c1ccccc1)c1nc(-c2ccc3c(c2)OCO3)cs1	10	52*	3363	21	-60
CC(C)c1ccccc1OS(N)(=O)=O	8	0	3721	2	4
CC(C)=CCC[C@H](C)C[C@@H]1Cc2[nH]c(=S)[nH]c(=O)c2[C@@H](c2ccc(F)cc2)O1	6	0	5657	5	·
O=C(CCCC1=NS(=O)(=O)c2ccccc2N1)Nc1ccccc1	5	-1	5042	-1	4
O=c1c(-c2cc3ccccc3o2)[n+]([O-])c2ccccc2n1OCc1ccccn1	3	8	9112	10	119*
O=C(O)C1CCCN1S(=O)(=O)c1ccccc1 (centres undefined)	5	3	20858*	0	-5
C=CCOc1ccc(NC(=O)C(=O)NCCCn2ccnc2)cc1	7	4	19499*	-1	1
Cc1ccc(S(=O)(=O)N2CCOCC2)c2nsnc12	-3	-2	17116*	-6	-1
N#CCc1c(C#N)c(N)nc(N2CCN(Cc3ccc4c(c3)OCO4)CC2)c1C#N	1	4	19575*	0	7
COc1cc(/C=C2/SC(=S)N(CCC(=O)N3CCN(C)CC3)C2=O)cc(OC)c1OC	1	3	3892	10	5
COc1ccc(NC(=O)c2cccnc2Sc2ccccc2)c(OC)c1	-12	0	2325	-1	4
COc1ccc([C@H]2C[C@H](n3cc(-c4ccc(F)cc4)nn3)[C@@H](O)CN2C(=O)C2CCCCC2)cc1	2	-1	4538	5	8
Cc1cc(NC(=O)c2cc(-c3ccco3)on2)nn1Cc1ccc(Cl)cc1	-5	0	8286	-1	0
COc1cc(C(=S)N2CCCC2)cc(OC)c1O	-1	0	20756*	-2	6
CCc1nnc(SCCSc2nnc(CC)n2N)n1N	2	0	2392	-1	1

Bioassay records as filed in PubChem BioAssay.
